Source: the supplement of paper PMC6555819

test system: VDR:RXRa (NR concentration 270 nM, RXRa partner concentration 90 nM); assay: PBM binding z-score (relative to random genomic background probes); higher = stronger binding; sequences stand for … in GC…GCGATTGACAGCGTAGAATGAAGG
Protocol: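 Protein-binding microarray (Agilent 4x180K custom design, double-stranded 60-nt probes: 5' GC cap, 34-nt variable region, 24-nt constant primer region; full probe sequence given). Purified or IVT nuclear receptor:RXRα heterodimers (3:1 NR:RXRα, mostly 270:90 nM) or homodimers were incubated for 1 h in PBS with 2% milk and no ligand, then detected with Alexa488 antibodies. Fluorescence from o1-orientation probes (~5 replicates averaged) was converted to z-scores against 500 random hg19 background probes. Variable regions are seed direct-repeat (DR0–DR5) sites, all their single-nucleotide variants and half-site ablations.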

| Sequence | PBM binding z-score |
| --- | --- |
| AGAACGAGGTTAAGATCAGGGAAACAGAATACAT | 1.36 |
| AATACAGGGTCACTAGGCCAGTGTAGGTACGAAT | 4.26 |
| TCTATTGGTTGAAGGGCAACCGACGAGTCCGTTT | 0.889 |
| GTGCCAAGGTGAATAGGTCGTTGATGAGTAGGCG | 0.576 |
| CCGACTGGGGCAAATGTTACCATACTCAGTACGA | -0.22 |
| CGTCCAAGGTCAATACTAGGTCAGTGAAAGCATT | 4.63 |
| CTCGAAAGGTCGATTGAGGTGAGTATACGGATAA | 3.76 |
| AGACTGAGGTTATACGTAGATCAGGGAAGAAAGT | 1.42 |
| CCTTACGGGTCACGAGGTTAAAGCACGACGAGCG | 5.59 |
| ACTATTAGTTGAGACGAGGGCAACCCATAGGTTG | 0.697 |
| TTACCAAGGTGCAAGGTCGTTGATGCACGCCTTG | 1.92 |
| ATCTCTAGGTAACAGGTTCAGTGAAAGAGAGGAC | 1.95 |
| ACTATTAGTTGACTTTGGGCAACCGATACGACGC | 0.238 |
| CCTAGTTGGTCAAGGCCACACACGCTATAGGTAC | 0.31 |
| GCGACTGGGGCATCAGCAGGTTACCGTAACTTAA | -0.147 |
| CCTACTGGGCCATCCAGAGGTCATTGATCATATG | 4.12 |
| TCGAGTAGGTTACCAATGGGGCATTAAGCTTTCT | 0.0667 |
| GCATATAGGTAGTACAAGGTGAAAGTCCGATTGT | 0.154 |
| CAAACTAGGTCACGAAAAGTCAAAGTCGAATGAC | 2.71 |
| TAGCATAGGTCATTCAGGGGCCAGTATAGAAAGC | 4.18 |

| Sequence | PBM binding z-score |
| --- | --- |
| CAAACTCGGTCAAAGGTCAAAGTCGAGCCAACCA | 6.22 |
| GGAACGAGGGCAAGTTGCTAGCAGAGTTTGATGG | 0.604 |
| CAAACTATGTCACAGAGGTCAAAGTCCGTGCGTA | 6.63 |
| GCTTACGGGTCAAAGGCTATAGCATGAATAGAAT | 3.47 |
| TTAATGAGGTTATAAGATCAGGGAACGTTGCAAA | 1.27 |
| TCTCGGAGGACACGAAGGTCCGAGCTTTCCAGAG | 0.0624 |
| TTACTAAGGTGAAAGGTCGTTGATGCACGCCTTG | 3.59 |
| AGAATGAGGTTGAGATCAGGGAAACAGAATACAT | 0.141 |
| GCTCGGAGGACAAGGTCCGAGCTTTGTCCGTAGA | -0.684 |
| TAGCCTGGGTCATTGGGCCAGTATAGTACGCATC | 1.97 |
| TTGCCTAGGTCATGGGCCAGTATACCACGCGAAC | 2.21 |
| TCATATAGGTAATACAAGTGAAAGTCGGCATCTA | 1.24 |
| GCGACTGGGGCACCAGCAGGTTACCATAACTTAA | -0.157 |
| TCTCGTAGATCAACAGGAGGTTAAGAAAGATCGA | 0.875 |
| TCTCGGAGGACACGAAAGGTCAGGGCTCGACATC | 3.43 |
| TCATACAGGTAATACAGGTGAAAGTCGGCATCTA | 1.24 |
| TTACCAAGGTGAGGGTCGTTGATCCCTCTGTAGA | 0.884 |
| CCTACTAGGTCAATGGTCAGCTAAAGCAGCTCGC | 1.45 |
| CCTAATGGGCCAAGGTCATTGATCAGTCAAAGCA | 3.37 |
| TTACCAAGGTGAGCTGAGGTCATTGATCCAACTC | 5.79 |
